An excerpt weighted towards active compounds, which were near 6.5% of everything screened.
HepG2 viability = HepG2 cytotoxicity, counter-screen for TGF-b inhibitors; HepG2 CAGA-GFP viability, ATP luminescence, 18 h; Potency, µM (doses to about 46.1 µM), without a hit: at the top dose activity change, negative = cytotoxicity, actives largely listed as cytotoxic; 410,000 compounds, 0.76% hits; also: potency is read from the fitted curve at half-maximal effect
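CellTiter-Glo luminescence gave cytotoxicity after 18 hours at 37 degrees C. The cells were HepG2 CAGA-GFP in 1% FBS DMEM, stimulated with 500 pg/mL TGF-beta after compound addition. %Activity was normalised to no-cell wells (complete cell-killing) and DMSO (no toxicity), and curves were fitted and classified.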
IL-1B inflam inh = inflammasome signaling inhibition, IL-1 beta readout; 360,000 compounds, 4.7% hits; AID 743279; activity change, % at 57.5 µM; THP-1 LPS/ATP IL-1B secretion, AlphaLISA, 16 h; active compounds read low; in the data active = activity change below about -50%; inconclusive = mostly about -30% to -49%; also: % is scaled to controls: 0 for no effect and ±100 for the full control effect
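Secreted IL-1B measured by AlphaLISA bead assay after 16 h compound exposure of THP-1 cells; compounds (final up to 57.5 uM) added 1 h before LPS (250 ng/mL) and ATP (1.25 mM) stimulation; lower signal means less secretion.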
Giardia kill = Giardia lamblia killing. Giardia lamblia trophozoite viability. activity change, % at 7.66 µM, hits read low. 340,000 compounds, 0.15% hits. AID 540267; in the data active = activity change below about -80%; inconclusive = between about -30% and that limit;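 also: parasites exposed to compound for two days anaerobically before the ATP read; % is scaled to controls: 0 for no effect and ±100 for the full control effect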
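Luminescence from cellular ATP indicates surviving trophozoites (100 cells/well) following 48 hrs anaerobic compound treatment at 37 deg C; signal develops 15-30 min at room temperature.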
HT1080 IDH1KD tx = toxicity to HT-1080 IDH1 knockdown cells (counter line); HT-1080 IDH1 knockdown viability, ATP luminescence, 48 h; Potency, µM (top dose mostly 46.1 µM), for inactives: top-dose activity, negative = toxicity, hits mostly cytotoxic; 360,000 compounds, 2% hits; AID 686971;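 also: potency is read from the fitted curve at half-maximal effect; 0% = DMSO wells and -100% = cell-free medium wells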
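% activity derives from luminescence (CellTiter-Glo), normalised to DMSO and no-cell wells. HT-1080-IDH1KD cells, 750/well, had 48 h compound exposure at 37 °C.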
HT1080-NT tox = kills 2HG-producing HT-1080-NT fibrosarcoma cells | HT-1080-NT fibrosarcoma viability, CellTiter-Glo ATP luminescence, 48 h | Potency, µM (doses to about 46.1 µM), without a hit: at the top dose activity, negative = less viability, usual class: cytotoxic | 360,000 compounds, 1.6% hits;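 also: NT is the 2HG producing partner of a matched IDH1 knockdown line; potency is read from the fitted curve at half-maximal effect; 0% = DMSO-treated cells and -100% = media-only wells without cells; nearly all actives have a fitted effect of over 55% in size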
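Luminescent CellTiter-Glo readout after 48 hours of compound exposure at 37 degrees C defined viability of HT-1080-NT cells. Activity was normalized to DMSO wells and cell-free media wells; concentration-response curves were fitted and assigned curve classes.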
TGFb inhibitor = TGF-b pathway inhibition | AID 588855 | HepG2 CAGA-GFP TGF-b/SMAD3 reporter, GFP fluorescence, 18 h; TGF-beta stimulated, 500 pg/mL final | 410,000 compounds, 1.2% hits | Potency, µM (top dose mostly 46.1 µM), for the others: at the top dose activity, negative = inhibition, most hits filed as inhibitors; also: potency is read from the fitted curve at half-maximal effect; % is scaled to controls: 0 for no effect and ±100 for the full control effect; nearly all actives have a fitted effect of over 65% in size
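First, reporter cells (HEPG2 CAGA-GFP) rested 2 h at 37 degrees C. Next, compounds were pinned in and TGF-beta added to 500 pg/mL final. After 18 h, GFP was imaged per cell and summed per well.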
The depositor's hits bear a star; ? = inconclusive; . = not tested or not shown; ! = not active in a repeat. Unless noted, calls follow the shape of the dose curve; as a rule, active = well fitted curve in the direction sought with a large enough effect; inconclusive = small, poorly fitted or top-dose-only effect, or another doubt; inactive = no such curve, though single readings can be large; an effect the other way counts as inactive or inconclusive.

SMILES | HepG2 viability | IL-1B inflam inh | Giardia kill | HT1080 IDH1KD tx | HT1080-NT tox | TGFb inhibitor
O=C(CCl)N(c1ccccc1)c1c[nH]c2ccccc12 | -100% | -100* | -14 | 6.5µM* | ? | 8.9µM*
CCOC(=O)c1sc(N(C)C(C)=O)nc1C | -5% | 2 | -3 | 13% | 7% | 12%
CCCC(=O)N1CCN(c2ccc(NC(=O)c3cc4ccccc4o3)cc2)CC1 | 92% | -56* | -11 | 13% | 22% | 0%
Cc1ccc(C(=O)Nc2ccc3nc(C)sc3c2)o1 | -21% | -8 | . | -1% | -3% | -13%
CCc1ccc2[nH]c(=O)c(CN(CCN(CC)CC)C(=S)NCc3ccco3)cc2c1 | -52% | -64* | -8 | ? | -21% | ?
O=C(O)COc1ccccc1/C=C1\C(=O)Nc2ccc(Br)cc21 | -4% | 29 | -13 | 6% | 1% | -5%
Cc1ccc(S(=O)(=O)c2nnn3c2nc(N2CCOCC2)c2ccccc23)cc1C | -17% | -66* | 20 | -1% | 14% | 5%
COc1ccc(N2C(=O)CSC2c2ccc(F)c(F)c2)cc1 (stereo not drawn) | -7% | 5 | 15 | -2% | -1% | 8%
C=CCSC(=C(C#N)C#N)c1cc2c([nH]1)CCCC2 | -97% | -115* | -6 | 16µM* | 16µM* | ?
CC(C)(C)c1ccc(OCCNCc2ccccc2)cc1 | -43% | -93* | -8 | 16µM* | ? | -3%
CC1(C(=O)N2CCCCC2)CCN1C(=O)Cc1ccc(-c2ccccc2)cc1 (stereo not drawn) | -31% | 1 | . | -3% | -7% | -35%
CCOC(=O)c1ccccc1NC(=O)c1cc(S(=O)(=O)N2CCOCC2)ccc1F | -20% | -54* | -16 | 0% | -11% | -20%
Cc1ccc(S(=O)(=O)N2C[C@H]3N(C(=O)OC(C)C)N(C(=O)OC(C)C)C[C@H](OC(=O)Nc4c(C)noc4C)[C@@]3(O)C2)cc1 | 0% | -51* | . | 5% | 6% | -20%
COc1ccc(C2CC(c3ccc(Br)cc3)=NN2C(=O)CCC(=O)O)cc1OC (stereo not drawn) | -1% | 5 | -12 | -3% | 14% | 8%
CN(CCOc1ccc(Br)cc1)CC(O)COc1ccc(C#N)cc1 (stereo not drawn) | -40% | -87* | -26 | ? | 21µM* | ?
CCOC(=O)c1cc(-c2ccccc2)n(CCCC(=O)Nc2ccc(CC)cc2)c1C | -41% | . | . | . | . | ?
CC(C)(C)c1nc(NC(=O)Nc2ccccc2)sc1Br | -98% | -91* | -14 | ? | ? | ?
O=C(CN1C(=O)CCC1=O)Nc1nc(-c2nc3ccccc3s2)cs1 | -2% | -57* | 10 | 18% | 13% | 2%
COc1ccccc1/C=C/C=N/n1c(C)nnc1C | 0.89µM* | 0 | -8 | 16% | 23% | -5%
CCOc1ccc(C(C(=O)NCC2CCCO2)N(C(=O)c2snc(C(N)=O)c2N)c2cccc(F)c2)cc1 (stereo not drawn) | 2% | -26 | 23 | -19% | -3% | 40%
Cc1ccc(NC(=O)c2nc(SCc3ccccc3F)ncc2Cl)cc1 | 3% | . | . | . | . | 1%
O=C1C2CCCN2C(c2ccc(Cl)cc2)N1c1nccs1 (stereo not drawn) | -19% | 5 | 12 | 3% | 4% | -7%
Cc1sc(-n2c(C)cc(/C=C3\SC(=S)NC3=O)c2C)c(C#N)c1C | -72% | 24 | -2 | 11µM* | 13µM* | ?
CCCCn1c(=O)[nH]c(=O)c2c1nc(-c1ccc(OC)c(Br)c1)n2CC(C)C | -12% | ? | 11 | 23µM* | 29µM* | ?
CC1=Nc2cc(C(=O)NCCCOC(C)C)ccc2Sc2ccc(C)cc21 | 1% | 43 | 12 | 1µM* | 0.73µM* | ?
SMILES | HepG2 viability | IL-1B inflam inh | Giardia kill | HT1080 IDH1KD tx | HT1080-NT tox | TGFb inhibitor
Cc1ccsc1C(=O)N1CC(=O)Nc2ccccc21 | -31% | -20 | 11 | 18µM* | ? | 1%
COc1cc(/C=C/C(=O)OCC(=O)Nc2c(C)n(C)n(-c3ccccc3)c2=O)ccc1OCC#N | 1% | 19 | 9 | 2% | 0% | -3%
Cn1c(=O)[nH]c(=O)c2c1nc(Br)n2CC(O)COCc1ccccc1 (stereo not drawn) | -12% | 40 | -4 | 12% | 12% | 4%
O=C(c1cc2cc(Cl)ccc2[nH]1)N1CCN(Cc2ccc3c(c2)OCO3)CC1 | -67% | -64* | -9 | -9% | -20% | ?
CC1CCC(=C(C#N)C(=O)Nc2cccc(Cl)c2)CC1 (stereo not drawn) | -30% | -87* | -10 | 4% | 0% | -15%
Cc1cc(C(=O)N/N=C/c2ccc([N+](=O)[O-])cc2)c2ccccc2n1 | 54% | 13 | 2 | 4.6µM* | 18µM* | 0%
CC1CC2=C(NC(=S)NC2c2cccc(F)c2)/C(=C/c2cccc(F)c2)C1 (stereo not drawn) | -7% | -64* | 10 | ? | -29% | ?
CN(Cc1ccccc1F)c1cc2c(c3c1ccn3C)C1CCC2C1 (stereo not drawn) | -6% | 0 | . | -10% | -8% | -1%
COc1ccc(S(=O)(=O)N2CCCC(C(=O)NCc3cccnc3)C2)cc1 (stereo not drawn) | 11% | 4 | -23 | -8% | 10% | 0%
CCCc1ccc(-c2cc(NC(=O)CSc3nnc(N)s3)n(-c3ccccc3)n2)cc1 | -17% | ? | -17 | ? | 16µM* | ?
Cc1cc(C)n(C(=O)COc2ccc([N+](=O)[O-])cc2)n1 | 0% | -10 | 2 | 20% | 17% | 3%
O=S(=O)(c1ccc(NC(=S)NCc2cccnc2)cc1)N1CCCCC1 | -22% | 13 | -22 | 10µM* | ? | ?
CSc1ccc(NC(=O)C2(C)CCN2C(=O)c2sccc2C)cc1 (stereo not drawn) | -1% | -71* | . | -7% | 5% | 15%
O=C(NNc1c([N+](=O)[O-])cc(C(F)(F)F)cc1[N+](=O)[O-])c1ccco1 | -36% | 0 | -25 | ? | 21µM* | ?
CCOC(=O)c1c(CN2CCCCC2)n(C)c2cc(Br)c(O)cc12 | -21% | 11 | 4 | -6% | 0% | -7%
CC(Nc1cccc2ccccc12)C(=O)N/N=C/c1ccccn1 (stereo not drawn) | -22% | 49 | 3 | 7.1µM* | 14µM* | ?
